Bioassay records (PubChem BioAssay)
A selection: hits, their analogues and other compounds. The true share with any hit is near 1.5%.
PGK inhibitor: qHTS Assay to Find Inhibitors of Phosphoglycerate Kinase | 380,000 compounds, 0.043% hits | AID 602233, 2012 | Phosphoglycerate kinase, glycosomal (Trypanosoma brucei brucei), P07378 | PGK/GAPDH coupled, Kinase-Glo luminescence, 60 min | Potency, µM (top dose mostly 57.5 µM), for the others: at the top dose activity change, negative = inhibition, usual class: inhibitors; also: potency is read from the fitted curve at half-maximal effect; % is scaled to controls: 0 for no effect and ±100 for the full control effect; nearly all actives have a fitted effect of over 60% in size
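Recombinant glycosomal PGK reaction used 1,3-bisphosphoglycerate generated in-well by GAPDH (100nM final) in 100mM TEA pH 7.6, 5mM MgCl2, 0.01% Tween-20. After 60 minutes at room temperature, ATP was read by Kinase-Glo Plus luminescence end-point.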
WRN helicase inh: qHTS for Inhibitors of WRN Helicase; Bifunctional 3'-5' exonuclease/ATP-dependent helicase WRN (Homo sapiens), Q14191; WRN helicase unwinding, fluorescent forked duplex, kinetic; Potency, µM (top dose mostly 114 µM), inactives show at the top dose activity change, negative = inhibition, usual class: inhibitors; 360,000 compounds, 0.46% hits; AID 651768, 2012; also: potency is read from the fitted curve at half-maximal effect; % is scaled to controls: 0 for no effect and ±100 for the full control effect; nearly all actives have a fitted effect of over 55% in size
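WRN at 20 nM final preincubated with compound 15 min at room temperature; reaction started with 100 nM fluorophore/quencher forked duplex oligonucleotide and 2 mM ATP final. Unwinding followed kinetically by red fluorescence (ex 525, em 598 nm).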
Tb PFK inh-1: qHTS Assay to Find Inhibitors of T. brucei phosphofructokinase; 330,000 compounds, 0.17% hits; T. brucei PFK, ADP-Glo luminescence; ATP-dependent 6-phosphofructokinase (Trypanosoma brucei brucei), O15648; Potency, µM (titrated, usually from 57.5 µM), without a hit: at the highest dose activity, negative = inhibition, actives largely listed as inhibitors;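 also: potency is read from the fitted curve at half-maximal effect; 0% = uninhibited 1x PFK enzyme wells and -100% = no-enzyme wells; nearly all actives have a fitted effect of over 60% in size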
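PFK 1.25 nM, F6P 0.5 mM, ATP 0.1 mM, 0.1 M TEA pH 8.0, 5 mM MgCl2, 0.01% Tween20, 0.1% BSA; 45 min RT. ADP-Glo readout. qHTS titration up to 57 uM; curves fitted, compounds curve-classed.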
TDP1 block: qHTS Assay for Inhibitors of Tyrosyl-DNA Phosphodiesterase (TDP1). Tyrosyl-DNA phosphodiesterase 1 (Homo sapiens), Q9NUW8. recombinant TDP1, AlphaScreen DNA substrate cleavage. Potency, µM (titrated, usually from 130 µM), for the others: at the highest dose activity change, negative = inhibition, usual class: inhibitors. 350,000 compounds, 0.28% hits. AID 485290, 2010; also: potency is read from the fitted curve at half-maximal effect; % is scaled to controls: 0 for no effect and ±100 for the full control effect; nearly all actives have a fitted effect of over 40% in size
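Recombinant E. coli-expressed Tdp1 (1 nM) preincubated with compound 15 min at RT, then 5'-biotin/3'-phosphotyrosine-FITC DNA substrate (15 nM) added for 5 min. AlphaScreen beads (10 ug/ml) added, 10 min RT; tyrosine-FITC cleavage read as signal loss.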
PI5P4Ka inh: qHTS for Inhibitors of phosphatidylinositol 5-phosphate 4-kinase (PI5P4K) | 330,000 compounds, 1.2% hits | PI5P4Kalpha enzyme, ADP-Glo luminescence, 60 min; hits give low values | Phosphatidylinositol 5-phosphate 4-kinase type-2 alpha (Homo sapiens), P48426 | max response, %; active = max response of -50% or lower; inconclusive = between -30% and -50%; inactive = -30% or higher; also: value at the top dose of about 77 µM; % is scaled to controls: 0 for no effect and ±100 for the full control effect
Target sequence (P48426 whole entry, looked up): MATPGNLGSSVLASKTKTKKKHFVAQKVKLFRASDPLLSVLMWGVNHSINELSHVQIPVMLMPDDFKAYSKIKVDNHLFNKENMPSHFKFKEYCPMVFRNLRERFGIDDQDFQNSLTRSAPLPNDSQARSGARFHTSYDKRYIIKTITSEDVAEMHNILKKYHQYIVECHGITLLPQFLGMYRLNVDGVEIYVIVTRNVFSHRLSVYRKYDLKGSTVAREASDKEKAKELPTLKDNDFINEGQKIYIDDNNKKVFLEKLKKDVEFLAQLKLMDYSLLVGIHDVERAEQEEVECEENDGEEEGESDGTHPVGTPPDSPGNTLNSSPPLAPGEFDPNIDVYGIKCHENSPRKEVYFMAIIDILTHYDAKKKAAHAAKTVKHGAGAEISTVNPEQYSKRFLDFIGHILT
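Single end-point luminescence (ADP-Glo) quantified ADP from PI5P4Kalpha turnover; ATP 5 microM final, 1 h at RT, 0.1% CHAPS and 0.28 mM EGTA in HEPES pH 7.4.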
FEN1 inhibitor: qHTS Assay for the Inhibitors of Human Flap endonuclease 1 (FEN1). 390,000 compounds, 0.35% hits. AID 588795, 2011. Potency, µM (highest dose often 114 µM), for the others: top-dose activity change, negative = inhibition, most hits filed as inhibitors. Recombinant FEN1 flap cleavage, fluorescence, 15 min; also: potency is read from the fitted curve at half-maximal effect; % is scaled to controls: 0 for no effect and ±100 for the full control effect; nearly all actives have a fitted effect of over 65% in size
Target sequence (P39748 whole entry, looked up): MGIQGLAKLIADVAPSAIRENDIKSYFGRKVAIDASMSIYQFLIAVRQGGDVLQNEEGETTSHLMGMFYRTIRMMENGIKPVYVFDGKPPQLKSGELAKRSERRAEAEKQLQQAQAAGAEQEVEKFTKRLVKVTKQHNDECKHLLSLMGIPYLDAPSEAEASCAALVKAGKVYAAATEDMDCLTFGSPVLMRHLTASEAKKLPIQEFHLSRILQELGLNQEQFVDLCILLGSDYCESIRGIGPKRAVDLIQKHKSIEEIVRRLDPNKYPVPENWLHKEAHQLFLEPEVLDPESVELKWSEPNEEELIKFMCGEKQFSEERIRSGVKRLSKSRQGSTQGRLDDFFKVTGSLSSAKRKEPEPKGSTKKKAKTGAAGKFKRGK
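With each library titrated from low to high concentration, compounds met 10 nM FEN1 for 15 min at room temperature before 50 nM substrate was added; readings at 0 and 15 min fed four-parameter Hill curve fits.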
Tb PFK KinaseGlo: Tb PFK orthogonal confirmatory assay using ATP depletion (Kinase-Glo Plus) as an alternative measure of Tb PFK activity: Hit Validation. shares compounds with Tb PFK inh-1. Tb PFK enzyme, ATP depletion, Kinase-Glo Plus luminescence. Potency, µM (series often up to 57.5 µM), without a hit: top-dose inhibition. 1,100 compounds, 47% hits. AID 504636, 2011; calls by dose curve; also: potency is read from the fitted curve at half-maximal effect; nearly all actives have a fitted effect of over 60% in size
Tb PFK inh-2: Inhibitors of T. brucei phosphofructokinase: Hit Validation. shares compounds with Tb PFK inh-1. purified T. brucei PFK, ADP-Glo luminescence, 45 min. Potency, µM (top dose mostly 57.5 µM), without a hit: at the top dose activity change, negative = inhibition, actives largely listed as inhibitors. 1,100 compounds, 41% hits;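 also: potency is read from the fitted curve at half-maximal effect; plate controls were full PFK enzyme control for no effect and no enzyme control for full effect; nearly all actives have a fitted effect of over 60% in size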
* hit, by the source's call; i = inactive; ? = inconclusive; . = no result given; [ ] = remark or other dose. Unless noted, calls follow the shape of the dose curve; as a rule, active = well fitted curve in the direction sought with a large enough effect; inconclusive = small, poorly fitted or top-dose-only effect, or another doubt; inactive = no such curve, though single readings can be large; an effect the other way counts as inactive or inconclusive.

SMILES	PGK inhibitor	WRN helicase inh	Tb PFK inh-1	TDP1 block	PI5P4Ka inh	FEN1 inhibitor	Tb PFK KinaseGlo	Tb PFK inh-2
[Cl-].[Cl-].[Hg+2]	.	.	.	35µM*	.	.	.	.
O=C(Cn1sc2ccccc2c1=O)NC12CC3CC(CC(C3)C1)C2	-2%	40µM*	4.3µM*	12%	-91*	-2%	?	9.5µM*
C=CCc1cc(OC)c2c(c1OC)OCO2	.	.	.	-2%[56.1 µM]	.	.	.	.
O=[N+]([O-])C(Br)Br	.	.	.	8%	.	.	.	.
CC(C)Oc1cc(-n2nc(C(C)(C)C)oc2=O)c(Cl)cc1Cl	.	.	.	28%	.	.	.	.
O=C(CCCN1CCC2(CC1)C(=O)N(Cc1cccc(F)c1)CN2c1ccccc1)c1ccc(F)cc1	.	.	.	13%	.	.	.	.
Clc1ccc(CNCCCSc2ncccn2)cc1Cl	8%	1%	15µM*	.	-3	6%	19µM*	19µM*
O=C(O[C@@H]1OC2COC(=O)c3cc(O)c(O)c(O)c3-c3c(cc(O)c(O)c3O)C(=O)O[C@@H]([C@H]1O)[C@@H]2O)c1cc(O)c(O)c(O)c1	-82%	?	2.1µM*	-4%	-102*	0.71µM*	0.067µM*	0.085µM*
COc1cc(CNC(=O)CCCC/C=C\C(C)C)ccc1O	.	.	1%	3%	.	.	.	.
CCn1c(C)c(CS(=O)(=O)c2ccccc2)[nH]c1=O	-1%	18µM*	?	3%	3	9%	-24%	?
O=C(O)CC1S/C(=N/N=C/C=C/c2ccccc2[N+](=O)[O-])NC1=O (centres undefined)	-8%	-32%[57.1 µM]	?	3%	-6	6%	-33%	?
COc1cc2c(cc1O)C(CCc1ccc(Cl)cc1)N(C)CC2 (centres undefined)	.	.	.	10%	.	.	.	.
Cc1ccc(NC(=S)Nc2ccc(Cl)c(Cl)c2)c(OC(F)F)c1	i	-21%	5.4µM*	2%	2	?	?	?
Cc1c(NP(=O)(C(C)(C)C)C(C)(C)C)c(=O)n(-c2ccccc2)n1C	-8%	2%	-1%	.	0	-6%	.	.
CCOC(=O)Cc1csc(-n2sc3ccccc3c2=O)n1	-11%	-22%[11.6 µM]	11µM*	7%	-107*	?	?	?
O=c1[nH]c(=S)n(CCC2=CCCCC2)c(O)c1C=NCc1cccnc1	.	.	2%	3%	.	.	.	.
CCc1cccc(C)c1NC(=O)COC(=O)CNS(=O)(=O)/C=C/c1ccccc1	-5%	-3%	?	3%	-1	7%	?	27µM*
CCOc1ccc(-c2nc3ccc(-c4nc5ccc(N6CCN(C)CC6)cc5[nH]4)cc3[nH]2)cc1	.	.	.	27%	.	.	.	.
O=C(Cc1ccc(Cl)c(Cl)c1)N/N=C/c1cccnc1	-3%	-7%	12µM*	2%[56.1 µM]	0	-2%	5.4µM*	12µM*
Cc1c(Br)c([N+](=O)[O-])nn1CC(=O)Nc1ccccn1	6%	-1%	19µM*	8%	6	-10%	19µM*	?
C/C=C\C=C/C(=O)Nc1cccc(C2=NOC3(C2)C[C@@H](C(N)=O)N(C(=O)/C=C/C=C\C)C3)c1 (some centres undefined)	?	25µM*	5.4µM*	20µM*	-94*	50µM*	?	?
CN(C(=O)Cc1ccc(Cl)c(Cl)c1)C(CN1CCCC1)c1cccc(N=C=S)c1 (centres undefined)	.	.	.	16%	.	.	.	.
CCOC(=O)c1c(-c2ccc(OC)cc2)csc1/N=C/C1=C(O)CCCC1=O	2%	-24%[57.1 µM]	?	5%	-11	-4%	0%	-2%
NNC(=O)c1ccc(Cl)cc1	-10%	4%	-4%	5%	-4	6%	.	.
C[C@H]1O[C@@H](O[C@H]2[C@@H](O)C[C@@H](O[C@H]3[C@@H](O)C[C@H](O[C@H]4CC[C@@]5(C)[C@H](CC[C@@H]6[C@@H]5CC[C@]5(C)[C@@H](C7=CC(=O)OC7)CC[C@]65O)C4)O[C@@H]3C)O[C@@H]2C)C[C@H](O)[C@@H]1O	.	.	.	.	.	18%	.	.
SMILES	PGK inhibitor	WRN helicase inh	Tb PFK inh-1	TDP1 block	PI5P4Ka inh	FEN1 inhibitor	Tb PFK KinaseGlo	Tb PFK inh-2
Oc1c(Cl)cc(Cl)cc1CN1CCN(Cc2ccccc2)CC1	i	-26%	-2%	4%	.	-2%	.	.
Nc1ccc([N+](=O)[O-])cc1N	.	.	.	15%	.	.	.	.
CNC(=O)c1cccn(Cc2cccc(C(F)(F)F)c2)c1=O	-8%	13%	-10%	0%	-4	1%	.	.
O=[N+]([O-])c1ccc(N2CCN(c3cccc(Cl)c3)CC2)cn1	-1%	-1%	12µM*	2%	5	0%	?	5.4µM*
CC(CC(C)(C)N1CC1)=NNC(=O)Nc1cccc2ccccc12	-11%	7%	.	.	-7	-5%	.	.
O=C(/C=C/c1ccco1)NCc1ccco1	-25%	-14%	?	.	-8	-4%	21µM*	?
CCCCCn1c(NC(=O)c2ccco2)c(C(=O)OCC)c2nc3ccccc3nc21	?	?	-4%	3%	2	-7%	.	.
Clc1nc(Cl)nc(Cl)n1	.	.	.	0%	.	.	.	.
COc1ccc(Nc2nc(C)cc(=O)[nH]2)cc1	-7%	-4%	12µM*	-2%	-3	-10%	13µM*	24µM*
CN1C(=O)/C(=C/c2ccc(N3CCCCCC3)o2)C(=O)NC1=S	-16%	-19%	1%	-8%	-14	-6%	.	.
c1cc2c3c(cccc3c1)CC2	.	.	.	.	.	-3%	.	.
COc1cccc(NC(=O)c2cc(-c3ccc(C)o3)nc3ccccc23)c1	-11%	-28%	?	.	?	-18%	?	?
O=C(O)Cc1ccc(NC(=O)Nc2ccc(Br)cc2)cc1	2%	-6%	?	4%	-1	8%	12µM*	24µM*
O=[N+]([O-])c1ncccc1OCc1ccc(Cl)c(Cl)c1	-9%	-8%	?	6%	3	-8%	15µM*	17µM*
